From PubChem BioAssay (EPA / NIEHS)
“And” between values parts separate entries of the source, which are not always exact repeats. Equal values may be shown once. More than one record can exist for a structure, and the calls need not agree. The source made the active and inactive calls. Rule for the calls: active = hit-call score of the fitted dose curve at least 0.9, where 1 is the maximum; inactive = score below 0.9.

Columns and labels:
Details in all cases: mRNA level, 48 h; actives raise or lower the signal
[1] = read-out: Pro-epidermal growth factor (Homo sapiens) (UniProt P01133); assay: LTEA_HepaRG_EGF: Life Technologies and Expression Analysis (LTEA) Assay for Epidermal growth factor (EGF) using HepaRG (AID 2283489)
How it was run: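 Concentration-response mRNA assay: HepaRG cells dosed 48 h (max 100 uM, 0.5% DMSO), EGF measured by qRT-PCR and normalized to ACTB/GAPDH/POLR2A.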

[2] = read-out: Early growth response protein 1 (EGR1) transcription factor, EGR1 (gene 1958); assay: LTEA_HepaRG_EGR1: Life Technologies and Expression Analysis (LTEA) Assay for Early growth response protein 1 (EGR1) transcription factor using HepaRG (AID 2283490)
How it was run: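 Read-out is EGR1 mRNA level by qRT-PCR, normalized to three housekeeping genes and analysed for gain or loss of signal against 0.5% DMSO. Source cells: human HepaRG, treated 48 h at up to 100 uM in half-log dilutions.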

[3] = read-out: Ezrin (EZR), EZR (gene 7430); assay: LTEA_HepaRG_EZR: Life Technologies and Expression Analysis (LTEA) Assay for Ezrin (EZR) using HepaRG (AID 2283491)
How it was run: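 HepaRG, 48 h chemical exposure, 8-pt half-log series from 100 uM, 0.5% DMSO vehicle, duplicates. Read-out: EZR mRNA by TaqMan qRT-PCR (Fluidigm array), housekeeping-normalized; bidirectional curve fit vs DMSO baseline.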

[4] = read-out: Cytochrome P450 3A7 (Homo sapiens) (UniProt P24462); assay: LTEA_HepaRG_CYP3A7: Life Technologies and Expression Analysis (LTEA) Assay for CYP3A7 using HepaRG (AID 2283492)
How it was run: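 qRT-PCR of CYP3A7 in HepaRG lysates after 48 h treatment; concentration-response (8 points, max 100 uM) analysed bidirectionally relative to 0.5% DMSO controls.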

[5] = read-out: CYP3A5 (gene 1577); assay: LTEA_HepaRG_CYP3A5: Life Technologies and Expression Analysis (LTEA) Assay for CYP3A5 using HepaRG (AID 2283493)
How it was run: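 mRNA induction or loss of CYP3A5 assessed in HepaRG after 48 h dosing, 100 uM top concentration, duplicate wells; TaqMan qRT-PCR with ACTB, GAPDH, POLR2A normalization; 0.5% DMSO as negative control.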

[6] = read-out: Fatty Acid-Binding Protein 1 (FABP1), FABP1 (gene 2168); assay: LTEA_HepaRG_FABP1: Life Technologies and Expression Analysis (LTEA) Assay for Fatty Acid-Binding Protein 1 (FABP1) using HepaRG (AID 2283494)
How it was run: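 HepaRG, 48 h post-plating switched to serum-free induction medium, then dosed 48 h (duplicate, 8 pts, ≤100 uM, 0.5% DMSO). RNA → Fluidigm TaqMan qRT-PCR, FABP1 normed to ACTB/GAPDH/POLR2A. Bidirectional curve fit vs DMSO.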

[7] = read-out: Cytochrome P450 4A22 (Homo sapiens) (UniProt Q5TCH4); assay: LTEA_HepaRG_CYP4A22: Life Technologies and Expression Analysis (LTEA) Assay for Cytochrome P450 4A22 (CYP4A22) using HepaRG (AID 2283495)
How it was run: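 Concentration-response (8 points, max 100 uM, 0.5% DMSO) in human HepaRG liver cells after 48 h exposure. CYP4A22 mRNA by TaqMan qRT-PCR with housekeeping-gene normalization.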

[8] = read-out: Cytochrome P450 7A1 (Homo sapiens) (UniProt P22680); assay: LTEA_HepaRG_CYP7A1: Life Technologies and Expression Analysis (LTEA) Assay for Cytochrome P450 7A1 (CYP7A1) using HepaRG (AID 2283496)
How it was run: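 Gene expression endpoint in human HepaRG liver cells treated for 48 h with test chemicals (up to 100 uM, 0.5% DMSO). Values come from bidirectional concentration-response fitting versus DMSO.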

[9] = read-out: Glutathione S-Transferase (GSTA2), GSTA2 (gene 2939); assay: LTEA_HepaRG_GSTA2: Life Technologies and Expression Analysis (LTEA) Assay for Glutathione S-Transferase (GSTA2) using HepaRG (AID 2283497)
How it was run: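 HepaRG, 48 h dosing, 8-pt half-log CRC from 100 uM, 0.5% DMSO vehicle, n=2; RNA → Fluidigm TaqMan qRT-PCR; GSTA2 vs ACTB/GAPDH/POLR2A; gain/loss fit vs DMSO.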

[10] = read-out: Glutamate-cysteine ligase catalytic (GCLC), GCLC (gene 2729); assay: LTEA_HepaRG_GCLC: Life Technologies and Expression Analysis (LTEA) Assay for Glutamate-cysteine ligase catalytic (GCLC) using HepaRG (AID 2283498)
How it was run: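 Read-out is GCLC transcript level by Fluidigm-based TaqMan qRT-PCR, normalized to three housekeeping genes and fitted in both directions relative to 0.5% DMSO. Human HepaRG cells received chemicals for 48 h, up to 100 uM.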

[11] = read-out: growth arrest and DNA damage 45 (GADD45G), GADD45G (gene 10912); assay: LTEA_HepaRG_GADD45G: Life Technologies and Expression Analysis (LTEA) Assay for growth arrest and DNA damage 45 (GADD45G) using HepaRG (AID 2283499)
How it was run: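 Concentration-response in HepaRG: 48 h dosing, 0.5% DMSO, highest level 100 uM. GADD45G expression by qRT-PCR, normalised to endogenous controls; bidirectional fit to DMSO.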

[12] = read-out: Glutamate-cysteine ligase regulatory (GCLM), GCLM (gene 2730); assay: LTEA_HepaRG_GCLM: Life Technologies and Expression Analysis (LTEA) Assay for Glutamate-cysteine ligase regulatory (GCLM) using HepaRG (AID 2283500)
How it was run: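 Human liver HepaRG cultures receive test chemicals for 48 hours at up to 100 uM in 0.5% DMSO. GCLM expression is measured by qRT-PCR and analysed for increases or decreases against vehicle.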

[13] = read-out: Glutathione S-transferase M3 (GSTM3), GSTM3 (gene 2947); assay: LTEA_HepaRG_GSTM3: Life Technologies and Expression Analysis (LTEA) Assay for Glutathione S-transferase M3 (GSTM3) using HepaRG (AID 2283501)
How it was run: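 Expression of GSTM3 is determined by qRT-PCR in human liver HepaRG cells treated 48 h with an 8-point half-log range from 100 uM in 0.5% DMSO.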

[14] = read-out: Heat shock 70 kDa protein 1 (HSPA1A), gene 3303; assay: LTEA_HepaRG_HSPA1A: Life Technologies and Expression Analysis (LTEA) Assay for Heat shock 70 kDa protein 1 (HSPA1A) using HepaRG (AID 2283502)
How it was run: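 HSPA1A induction in human HepaRG liver cells is measured after 48 h of chemical treatment (100 uM maximum, 0.5% DMSO vehicle). Expression comes from qRT-PCR normalized to endogenous controls.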

[15] = read-out: Hypoxia-inducible factor 1-alpha (Homo sapiens) (UniProt Q16665); assay: LTEA_HepaRG_HIF1A: Life Technologies and Expression Analysis (LTEA) Assay for Hypoxia-inducible factor 1 (HIF1A) Trancription factor using HepaRG (AID 2283503);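 note: HIF1A transcript by TaqMan qRT-PCR normalized to ACTB GAPDH and POLR2A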
How it was run: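 HepaRG, 48 h exposure, 8-pt half-log series from 100 uM, 0.5% DMSO vehicle, duplicates. Readout: HIF1A transcript by qRT-PCR (Fluidigm array), housekeeping-normalised. Bidirectional curve fit vs DMSO baseline.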

[16] = read-out: 3-Hydroxy-3-Methylglutaryl-CoA Synthase 2 (HMGCS2), HMGCS2 (gene 3158); assay: LTEA_HepaRG_HMGCS2: Life Technologies and Expression Analysis (LTEA) Assay for 3-Hydroxy-3-Methylglutaryl-CoA Synthase 2 (HMGCS2) using HepaRG (AID 2283504)
How it was run: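 This steatosis marker was read as HMGCS2 mRNA change in HepaRG cells treated 48 h with up to 100 uM chemical. Normalisation used housekeeping genes; activity in either direction was fitted relative to 0.5% DMSO vehicle.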

[17] = read-out: HGF (gene 3082); assay: LTEA_HepaRG_HGF: Life Technologies and Expression Analysis (LTEA) Assay for Hepatocyte Growth Facto (HGF) using HepaRG (AID 2283505)
How it was run: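 Using HepaRG monolayers kept in 0.5% DMSO, chemicals were tested in duplicate over eight half-log concentrations from 100 uM for 48 h. Endpoint: HGF mRNA change relative to DMSO, normalized to ACTB/GAPDH/POLR2A.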

[18] = read-out: Insulin Like Growth Factor 1 (IGF1), IGF1 (gene 3479); assay: LTEA_HepaRG_IGF1: Life Technologies and Expression Analysis (LTEA) Assay for Insulin Like Growth Factor 1 (IGF1) using HepaRG (AID 2283506)
How it was run: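 Using human HepaRG liver cells, IGF1 transcript induction or suppression is measured 48 h after dosing across eight concentrations capped at 100 uM. Values derive from bidirectional concentration-response fitting with DMSO as baseline.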

[19] = read-out: Intercellular Adhesion Molecule 1 (ICAM1), ICAM1 (gene 3383); assay: LTEA_HepaRG_ICAM1: Life Technologies and Expression Analysis (LTEA) Assay for Intercellular Adhesion Molecule 1 (ICAM1) using HepaRG (AID 2283507)
How it was run: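 Using the human liver line HepaRG, compounds are tested in duplicate over 48 h at concentrations up to 100 uM. Expression is determined by TaqMan qRT-PCR, normalized to endogenous controls, and analysed relative to 0.5% DMSO vehicle.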

[20] = read-out: Insulin-like growth factor-binding protein 1 (IGFBP1), IGFBP1 (gene 3484); assay: LTEA_HepaRG_IGFBP1: Life Technologies and Expression Analysis (LTEA) Assay for Insulin-like growth factor-binding protein 1 (IGFBP1) using HepaRG (AID 2283508)
How it was run: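 HepaRG, 48 h, 8 conc. (max 100 uM, half-log), duplicates, 0.5% DMSO. Readout: TaqMan qRT-PCR, ACTB/GAPDH/POLR2A normalisation. Fit: bidirectional vs DMSO.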

Measured: AC50

Cytochrome P450 3A7 (Homo sapiens), sequence (P24462 whole entry, looked up): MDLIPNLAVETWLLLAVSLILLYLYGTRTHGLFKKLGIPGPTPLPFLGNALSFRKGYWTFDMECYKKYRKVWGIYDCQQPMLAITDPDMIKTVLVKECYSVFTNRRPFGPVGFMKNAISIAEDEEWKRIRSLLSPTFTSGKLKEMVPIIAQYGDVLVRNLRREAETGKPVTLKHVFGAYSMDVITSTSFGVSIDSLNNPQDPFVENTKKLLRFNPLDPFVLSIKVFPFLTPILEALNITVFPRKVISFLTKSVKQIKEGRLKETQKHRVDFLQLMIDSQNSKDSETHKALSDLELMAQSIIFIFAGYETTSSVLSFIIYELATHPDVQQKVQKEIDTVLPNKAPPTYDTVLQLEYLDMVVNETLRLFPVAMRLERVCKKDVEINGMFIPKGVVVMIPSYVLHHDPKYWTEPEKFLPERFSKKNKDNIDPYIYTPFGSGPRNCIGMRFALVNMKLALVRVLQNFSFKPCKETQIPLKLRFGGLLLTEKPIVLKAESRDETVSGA
Hypoxia-inducible factor 1-alpha (Homo sapiens), sequence (Q16665 whole entry, looked up): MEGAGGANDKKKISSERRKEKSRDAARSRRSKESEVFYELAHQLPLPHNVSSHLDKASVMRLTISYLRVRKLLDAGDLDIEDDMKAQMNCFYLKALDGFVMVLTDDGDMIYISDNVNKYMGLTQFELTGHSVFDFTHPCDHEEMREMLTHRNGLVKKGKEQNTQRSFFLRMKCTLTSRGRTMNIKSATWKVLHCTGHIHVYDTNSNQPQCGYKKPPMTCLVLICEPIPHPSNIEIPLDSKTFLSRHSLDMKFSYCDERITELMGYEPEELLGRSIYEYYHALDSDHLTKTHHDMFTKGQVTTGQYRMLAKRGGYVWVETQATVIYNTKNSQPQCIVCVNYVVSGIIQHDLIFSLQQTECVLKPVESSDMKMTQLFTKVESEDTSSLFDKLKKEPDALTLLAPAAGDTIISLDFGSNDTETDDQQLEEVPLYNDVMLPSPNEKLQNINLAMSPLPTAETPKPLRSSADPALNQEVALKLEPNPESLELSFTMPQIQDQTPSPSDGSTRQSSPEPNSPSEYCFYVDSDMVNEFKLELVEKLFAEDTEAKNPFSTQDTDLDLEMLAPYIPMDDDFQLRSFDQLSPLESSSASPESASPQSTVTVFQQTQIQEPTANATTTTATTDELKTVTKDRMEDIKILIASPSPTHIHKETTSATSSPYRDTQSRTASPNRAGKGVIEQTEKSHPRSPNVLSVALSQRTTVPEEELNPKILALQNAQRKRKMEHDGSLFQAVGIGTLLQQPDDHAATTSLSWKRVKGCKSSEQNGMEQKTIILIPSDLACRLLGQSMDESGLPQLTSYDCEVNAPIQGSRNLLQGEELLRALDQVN

CCCCOCCOCCO
inactive: all assays above

C[C@]12CC[C@@H]3c4ccc(O)cc4CC[C@H]3[C@@H]1CC[C@@H]2O
active: [5] 50 µM | [6] 29 µM | [7] 50 µM | [18] 31.2 µM
not listed: [4] | [15]
inactive: all other assays above

C=C(C)C(N)=O
inactive: all assays above

C#C[C@]1(O)CC[C@H]2[C@@H]3CCc4cc(O)ccc4[C@H]3CC[C@@]21C
not listed: [12]
inactive: all other assays above

COC(=O)c1ccc(C(=O)OC)cc1
inactive: all assays above

O=C(c1ccc(OCCN2CCCCC2)cc1)c1c(-c2ccc(O)cc2)sc2cc(O)ccc12
inactive: [1] | [4] | [7] | [8] | [10] | [11] | [12] | [13] | [17]
active: [2] 90.9 µM | [3] 50 µM | [5] 41.4 µM | [6] 50 µM | [9] 69.1 µM | [14] 88.1 µM | [16] 3.14 µM | [18] 78.3 µM | [19] 71 µM | [20] 75.6 µM

CC/C(=C(\c1ccccc1)c1ccc(OCCN(C)C)cc1)c1ccccc1
active: [2] 73.6 µM | [3] 81.4 µM and 50 µM | [5] 86.7 µM | [6] 60 µM and 70.9 µM | [7] 14.5 µM and 20.7 µM | [9] 70.2 µM | [11] 90.5 µM | [12] 74 µM and 50 µM | [14] 74.8 µM and 76.4 µM | [15] 82 µM | [16] 66 µM | [18] 84.6 µM | [19] 85.1 µM and 99.2 µM | [20] 65.9 µM and 57 µM
inactive: [1] | [2] | [4] | [5] | [8] | [9] | [10] | [11] | [13] | [15] | [16] | [17] | [18]
